Screening data (PubChem BioAssay)
A selection: hits, their analogues and other compounds. The true share with any hit is near 10%.
SW480 rereplic – inducers of DNA re-replication in SW480 colon cancer cells; SW480 DNA re-replication, Hoechst DNA content imaging, 48 h; Potency, µM (titrated, usually from 46.1 µM), for inactives: top-dose re-replication activation, hits mostly activators; actives 1.8% (n = 340,000); further: % of control where 0% means no effect; nearly all actives have a fitted effect of over 55% in size
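SW480 cells exposed to compounds for 48 hr at 37 C, 5% CO2, then Hoechst-stained 40 min. Nuclear DNA content imaged by fluorescence scanning (405 nm excitation, 500-530 nm emission); re-replication scored as increased high-intensity nuclei.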
MCF10A rerep – induces DNA re-replication in MCF 10a normal breast cells; MCF 10A DNA re-replication, Hoechst nuclear intensity, 48 h; Potency, µM (titrated, usually from 46.1 µM), for inactives: top-dose activity, positive = re-replication, most hits filed as activators; actives 2.9% (n = 350,000); further: % of control where 0% means no effect; nearly all actives have a fitted effect of over 50% in size
RORg inh – blocks mouse ROR gamma transcriptional activity; P51450; Drosophila S2 Gal4-RORgamma UAS-luciferase reporter, 20 h; Potency, µM (series often up to 53.6 µM), for inactives: at the top dose activity change, negative = inhibition, actives largely listed as inhibitors; actives 5.4% (n = 310,000); further: on the % scale 0 is the no-effect control and ±100 the full control effect; nearly all actives have a fitted effect of over 60% in size
Target sequence (P51450 whole entry, looked up, the tested form may be a part): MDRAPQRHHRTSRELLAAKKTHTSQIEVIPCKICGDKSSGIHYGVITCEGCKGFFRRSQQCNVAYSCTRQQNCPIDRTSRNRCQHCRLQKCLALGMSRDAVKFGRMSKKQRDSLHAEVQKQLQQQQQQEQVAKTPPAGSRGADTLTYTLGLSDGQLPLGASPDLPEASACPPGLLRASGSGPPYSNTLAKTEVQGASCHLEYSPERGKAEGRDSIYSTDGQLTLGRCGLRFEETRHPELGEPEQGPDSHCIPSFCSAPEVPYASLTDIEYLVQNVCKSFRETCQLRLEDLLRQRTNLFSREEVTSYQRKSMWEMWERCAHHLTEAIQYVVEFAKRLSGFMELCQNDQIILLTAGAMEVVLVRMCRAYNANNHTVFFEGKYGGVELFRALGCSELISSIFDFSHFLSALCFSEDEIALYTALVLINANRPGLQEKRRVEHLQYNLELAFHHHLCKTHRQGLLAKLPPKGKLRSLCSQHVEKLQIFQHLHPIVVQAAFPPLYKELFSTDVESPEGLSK
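A Gal4/UAS one-hybrid system in insect cells: metallothionein-promoter Gal4–ROR gamma fusion plus Photinus luciferase reporter. Copper sulfate 700 uM final, 20 hr ambient incubation, luminescent detection after 10 min with reagent.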
VP16 counter – inhibits Gal4-VP16 luciferase reporter, ROR gamma counter-screen. actives 3.5% (n = 310,000). Drosophila S2 Gal4-VP16 UAS-luciferase, luminescence, 20 h. Potency, µM (highest dose often 53.6 µM), for the others: at the highest dose activity, negative = inhibition, hits mostly inhibitors;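 further: Gal4-VP16 expression switched on by copper sulfate through the metallothionein promoter; on the % scale 0 is the no-effect control and ±100 the full control effect; nearly all actives have a fitted effect of over 50% in size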
ELG1 DNA repair – blocks ELG1-dependent DNA repair in HEK293T cells. actives 2.3% (n = 330,000). HEK293T ELG1-luciferase reporter, luminescence, 16 h; DNA damage induced by 5-fluorouridine. Potency, µM (top dose mostly 46.1 µM), for inactives: top-dose activity change, negative = inhibition, usual class: inhibitors; further: on the % scale 0 is the no-effect control and ±100 the full control effect; nearly all actives have a fitted effect of over 55% in size
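Cells (2,000 per well) received 5-fluorouridine plus test compound or DMSO and were incubated 16 hr at 37 °C, 5% CO2. Luciferase activity was read by luminescence 30 min after ONE-Glo addition; signal suppression marked inhibition of damage-induced ELG1 function.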
Active calls of the source: *; [ ] = dose if it differs, or a comment. The call rests on the fitted dose curve; in most records, active means well fitted curve in the direction sought with a large enough effect; inconclusive means small, poorly fitted or top-dose-only effect, or another doubt; inactive means no such curve, though single readings can be large; an effect the other way counts as inactive or inconclusive. Potency means the concentration at half of the fitted maximal effect.

`CCOc1cc(/C=C2\C(=O)ON=C2c2ccccc2)cc(Br)c1O` gave SW480 rereplic inconclusive, MCF10A rerep 9.2µM*, RORg inh inconclusive, VP16 counter inconclusive and ELG1 DNA repair inconclusive.
`CCn1c(-c2csc3c2CCCC3)n[nH]c1=S` gave SW480 rereplic -9.3%, MCF10A rerep -6.1%, RORg inh 3.98µM*, VP16 counter 4.47µM* and ELG1 DNA repair inconclusive.
Screening CC1S/C(=N/N=C/c2ccco2)N(Cc2ccccc2)C1=O (stereo unspecified) returned SW480 rereplic -3.3%, MCF10A rerep 5.8%, RORg inh 76.5%, VP16 counter -4.4% and ELG1 DNA repair inconclusive.
For O=C(CN(Cc1ccco1)C(=O)Cn1nnc(-c2ccc(F)cc2)n1)NC1CCCC1 the results were SW480 rereplic -3.0%, MCF10A rerep -1.4%, RORg inh 43.5%, VP16 counter -7.6% and ELG1 DNA repair -11.9%.
For CC1CCN(c2c(NCC3CCC(C(=O)N4CCc5ccccc5C4)CC3)c(=O)c2=O)CC1 (stereo unspecified) the results were SW480 rereplic -4.5%, MCF10A rerep 20.5%, RORg inh -17.3%, VP16 counter 2.5% and ELG1 DNA repair 9.2µM*.
COc1ccc(C)cc1NC(=O)CSc1nnc(-c2ccc(Br)cc2)o1 was read as SW480 rereplic 20.3%, MCF10A rerep 13µM*, RORg inh 0.8%, VP16 counter 0.9% and ELG1 DNA repair inconclusive.
`Cn1nc(C(C)(C)C)cc1C(=O)NNC(=O)c1cccc(Cl)c1` gave SW480 rereplic -20.5%, MCF10A rerep 0.0%, RORg inh inconclusive, VP16 counter inconclusive and ELG1 DNA repair 7.3µM*.
Screening Cc1ccc(N2CC(=O)Nc3c(sc4nc(C)cc(C)c34)C2=O)cc1 returned SW480 rereplic 1.5%, MCF10A rerep 1.6%, RORg inh 12.4%, VP16 counter -1.8% and ELG1 DNA repair 23.1µM*.
Screening C/C(=N\Nc1nc(N2CCCCCC2)nc(N2CCCCCC2)n1)c1ccccc1 returned SW480 rereplic 0.5%, MCF10A rerep 9.7%, RORg inh 3.16µM*, VP16 counter -16.0% and ELG1 DNA repair -5.3%.
Screening Cc1cccc(/C(N)=N/OC(=O)c2cccnc2)c1 returned SW480 rereplic -8.6%, MCF10A rerep 4.6%, RORg inh 8.91µM*, VP16 counter inconclusive and ELG1 DNA repair inconclusive.
Screening CC1CCN(c2ncnc3c2cnn3-c2ccccc2)CC1 returned SW480 rereplic -1.2%, MCF10A rerep 19.4%, RORg inh inconclusive, VP16 counter inconclusive and ELG1 DNA repair inconclusive.
For Cc1cc(NC(=O)CSc2nnc(CNC(=O)c3ccc(C(C)(C)C)cc3)o2)no1 the results were SW480 rereplic -5.3%, MCF10A rerep 2.6%, RORg inh -14.2%, VP16 counter -0.9% and ELG1 DNA repair 2.4%.
Screening CCOC(=O)c1cc(C(=O)Nc2ccc(C)c(F)c2)nn1C returned SW480 rereplic -10.2%, MCF10A rerep -5.1%, RORg inh 9.3%, VP16 counter -5.5% and ELG1 DNA repair inconclusive.
For CCOC(=O)C1(Cc2ccc(Cl)cc2)CCN(Cc2nccn2CC)CC1 the results were SW480 rereplic 21.6%, MCF10A rerep 16.6%, RORg inh 3.16µM*, VP16 counter 12.6µM* and ELG1 DNA repair -10.5%.
`O=C(NNC(=S)Nc1ccc(F)cc1)c1ccccc1OC(F)F` gave SW480 rereplic -11.2%, MCF10A rerep 2.0%, RORg inh 2.82µM*, VP16 counter 1.3% and ELG1 DNA repair -21.2%.
Screening CCOc1ccc(-n2c(=O)c3c4c(sc3n(CC(=O)NCC3CCCO3)c2=O)CCC4)cc1 (stereo unspecified) returned SW480 rereplic inconclusive, MCF10A rerep -0.7%, RORg inh 0.3%, VP16 counter 11.8% and ELG1 DNA repair 4.4%.
Screening COC(=O)C1=C(C)N(Cc2ccccc2)C(=S)N[C@H]1CCc1ccccc1 returned RORg inh 4.47µM* and VP16 counter inconclusive.
